Our source for the MAPPIT interaction score values is the supplement of paper PMC10105736.

What all share (assay): MAPPIT interaction score (arbitrary units); higher = stronger binary interaction signal, active = hit call of the paper
One assay has as its target RpL35A. The conditions noted are these: MAPPIT configuration: N-N; pair source set: Finley_Y2H.
The target of a further assay is RpS20. As to conditions: MAPPIT configuration: N-N; pair source set: Curagen_low_conf;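 active = MAPPIT score above the 99th percentile of random reference set scores in the same batch; inactive = at or below it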.
The target of the next assay is hpo. As to conditions: pair source set: Lit-BM-16.
A further assay addresses yki. The conditions noted are these: pair source set: Lit-BM-16.
In the next assay the target is Rpn6. The conditions noted are these: pair source set: Lit-BM-16.
Another assay concerns the target Rpt2. As to conditions: MAPPIT configuration: N-N; pair source set: screen_1.
Another assay has as its target RpLP2. As to conditions: MAPPIT configuration: N-N; pair source set: Finley_Y2H.
The target of a further assay is Rtnl1. The conditions noted are these: MAPPIT configuration: N-N; pair source set: screen_2.
The next assay deals with RpS5a. As to conditions: MAPPIT configuration: N-N; pair source set: Curagen_high_conf.
A further assay deals with RpS29. As to conditions: pair source set: RRS.
The target in a further assay is RpS21. As to conditions: MAPPIT configuration: N-N; pair source set: DPIM.
Another assay concerns the target RpS10b. As to conditions: MAPPIT configuration: N-N; pair source set: DPIM.
The target in the next assay is RpL37A. As to conditions: MAPPIT configuration: N-N; pair source set: Curagen_high_conf.
In the next assay the target is RpS3. As to conditions: MAPPIT configuration: N-N; pair source set: Curagen_low_conf.
Another assay addresses msl-3. The conditions noted are these: MAPPIT configuration: N-N; pair source set: DPIM.
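Note: HEK293T cells with Epo stimulation, STAT-responsive firefly luciferase reporter, fold induction versus unstimulated cells divided by the larger fold induction of two negative controls lacking either bait or prey.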

B1: Archease (protein)
chain: MEVEFSRENFLLPEMKYEYLDHTADVQIHGWGSSLKEAFEQCGVAMFGYMTELDYVSVEQCFEIEAHGDDLESLLFHFLDELLFLFSAEPYLVCKKLEITKFDVENFEISCHCYGEPFELGKHPQGTEVKAITYSAMQIIQDVEASNYEVFVIIDI
As for B1, in the assay with RpL35A, the MAPPIT interaction score is -0.294 (inactive).

B2: hpo (protein)
chain: MSEPEVTSVVDMKSPNISSSCSFFKLKKLSEESLLQPPEKVFDIMYKLGEGSYGSVYKAVHKESSSIVAIKLVPVESDLHEIIKEISIMQQCDSPYVVRYYGSYFKQYDLWICMEYCGAGSVSDIMRLRKKTLTEDEIATILSDTLQGLVYLHLRRKIHRDIKAANILLNTEGYAKLADFGVAGQLTDTMAKRNTVIGTPFWMAPEVIEEIGYDCVADIWSLGITALEMAEGKPPYGEIHPMRAIFMIPQKPPPSFREPDRWSTEFIDFVSKCLVKEPDDRATATELLEHEFIRNAKHRSILKPMLEETCAIREQQRANRSFGGVLAASQAKSLATQENGMQQHITDNAFMEDPGTLVPEKFGEYQQSSASDATMIAHAEQGVDEGTLGPGGLRNLSKAAAPAAASSAASPLDMPAVDSGTMVELESNLGTMVINSDSDDSTTAKNNDDQKPRNRYRPQFLEHFDRKNAGDGRGDEKPIATEYSPAAAEQQQQQQQQQQQQQQDEQHLASGANDLNNWEHNMEMQFQQISAINQYGLQQHQQQQQVLMAYPLMNEQLIALNNQPNLLLSNAAPMGQQGIPAAAPAQPPPAYQNQHMHTQSHAYVEGEFEFLKFLTFDDLNQRLCNIDHEMELEIEQLNKKYNAKRQPIVDAMNAKRKRQQNINNNLIKI
For B2, the MAPPIT interaction score in the assay with RpS20 was 2.67 (active); with hpo (MAPPIT configuration: N-C), 1.43 (inactive); with hpo (MAPPIT configuration: N-N), -0.987 (inactive); with yki (MAPPIT configuration: N-C) it was -0.198 (inactive); with yki (MAPPIT configuration: N-N), -0.76 (inactive).

B3: alien (protein)
chain: MSDNDDDFMCDDDEDYGLEYSEDSNSEPDVDLENQYYNSKALKEEEPKAALASFQKVLDLENGEKGEWGFKALKQMIKINFRLCNYDEMMVRYKQLLTYIKSAVTRNHSEKSINSILDYISTSKNMALLQNFYETTLDALRDAKNDRLWFKTNTKLGKLYFDRSDFTKLQKILKQLHQSCQTDDGEDDLKKGTQLLEIYALEIQMYTVQKNNKKLKALYEQSLHIKSAIPHPLIMGVIRECGGKMHLREGEFEKAHTDFFEAFKNYDESGSPRRTTCLKYLVLANMLMKSGINPFDSQEAKPYKNDPEILAMTNLVNSYQNNDINEFETILRQHRSNIMADQFIREHIEDLLRNIRTQVLIKLIRPYKNIAIPFIANALNIEPAEVESLLVSCILDDTIKGRIDQVNQVLQLDKINSSASRYNALEKWSNQIQSLQFAVVQKMA
Take B3: the MAPPIT interaction score in the assay with Rpn6 (MAPPIT configuration: N-C) is 4.99 (active); with Rpn6 (MAPPIT configuration: N-N), 0.207 (inactive).

B4: CG12096 (protein)
chain: MEMEDNWWVTKLKALESKPQRLDALTAMNSAIAKEAALPRQIIERLLTTDQLYDCANPAADSHVPKDQAVDVTLELLCHCLDQLAMDTADEQLSSLLRRGLTHSNPALRAQVLASLFKKLLRQLTVGQVLTLPNNELIFLILDELKQPDTQSTSLAINILSIVLPQRISNADVQAKLVQLLKQNEIVRCRAYELAVVLAKKSATLLSDVTFILDAALSELDNDDVLLQASVMELLVPLAEQNHGLSYMERRRVLDIISYRVQRVEEHPLDALLVPSIMKFFGKISVYQPLKIIGGYPHMLACLFMQLQSEDESILPTAMDTLANLATTPQGKILLNMHFSGAMEKSFKKYGSHTKKLSAHIKKRLLNSLDVIYDFKTPPATEIINIGKNWYECFAGGAHANIIMDLINTPFPDLQMAALSFLKTICKYNWGIVALKNTGGAVEFLLSRQKDLHRDIKYMKWQIMEILSASAEFSPTETIRFTAYVNEGPYHVQADLDVATEPQGNA
Consider B4, for which the MAPPIT interaction score in the assay with Rpt2 was 5.01 (active).

B5: CG1307 (protein)
chain: MGDKLLDPTQIINGLAVMLSFFVGYRYALKRGDAKDSVTEGAATPFSQESSVSSGSEASVSDKGYGGLNDNFKMVLVVRNDLKMGKGKIAAQCGHGAVGAYQRAVVRTPRLLRSWENCGCAKIAVRVESEAELMAIKKEAERQQLNTCLIRDAGRTQIEANSKTVLAVGPAAAADIDRVTGHLKLL
With B5, the MAPPIT interaction score with RpLP2 was 0.942 (inactive).

B6: rush (protein)
chain: MVDRLVNSEANTRRIASVENCFGSSGVPLAMQGRVLVGEGVLTKMCRKRPKSRQFFLFNDILVYGNIVIGKKKYNKQHIMPLEEVSLESIADNQTYRNGWYIRTTTKSFVVFAATSTEKQEWMAHINKCVEDLLRKSGKKPVENHAAVWVPDTDASVCMHCKKTQFTFIQRRHHCRNCGAVVCAGCSAKKFLLPQQSTKALRVCDACYERLKHVPSSLGSGEDSAAATGAASGNKLNTTAGDSSNDEDSDEETASPGGESHDEPRFYGDNSVLSAVEDSSTITSPSSATTGSLEAPQVTPSVQSSPAAVATTGSHC
Consider B6, for which the MAPPIT interaction score with Rtnl1 was -0.205 (inactive).

B7: Vm32E (protein)
chain: MQIVALTLVAFVAIAGASCPYAAPAPAYSAPAASSGYPAPPCPTNYLFSCQPNLAPAPCAQEAPAYGSAGAYTEQVPHYVGSPNREQLQQFHQRIGMAALMEELRGLGQGIQGQQY
Consider B7, for which, in the assay with RpS5a, the MAPPIT interaction score was 0.177 (inactive).

B8: Cog8 (protein)
chain: MDFPDKMDLENERVLKLIFPDGVPDNLRGNPELDNYLAKLGTCKVEQLKKEQTRLAEEARTILEQTQDLAISNYRTFITTAENSRSIFSEFLRSEQQLDTLVSKLPDLSVQCERFLQDSAELNEQRRLNSITLQKNAQLLEVLELPQLMERCIREGRYEEALELAAYATRLGQHQGHIPVVTSIVRSVEALWHNMLVQLVAQLRTDLQLPKCLQIVGYLRRMQAFGDNELRLKFLQARDAWLTSCLEAIPTADAQQHLSKTIEITRINLFNIITQYRAIFPEDEGTLKTQSSLRPLQGVSCNGDRLFQAWLHNKISDFLQTLERDLQLGVGSVETVLGQCMYFGLSFSRVGADFRALMAPIFVGVIRRRFESSVEQVDEQFERELERFTLINKVALHSHARKQVDPEQESYAPPEALLDFYPLAALCNGYLSALNELRLCAPLALATDVTRCLQHSLQQAAQRVLAFYRQEQQAFAGSEREAFVRLCSCLAYDLVPYIQRCIHGVFPPQSLTVHLGISLLQLEQQQLTYLQQTRILEPLKHLLPTKALVQPQDKVMEAKPSAGVPVTAEG
As for B8, the MAPPIT interaction score in the assay with RpS29 (MAPPIT configuration: N-C) is 0.627 (inactive); with RpS29 (MAPPIT configuration: N-N), -0.265 (inactive).

B9: l(2)gl (protein)
chain: MLKFIRGKGQQPSADRHRLQKDLFAYRKTAQHGFPHKPSALAYDPVLKLMAIGTQTGALKVFGQPGVELYGQHTLLNNSASELNVQLLEWVYGTGRILSLTAANQLILWEPVGATLLPIKTLPFDGKLKKVSSLCCSLSKDLLWIGTEGGNIYQLDLHTFTIKEPVIYHDVVLEQVPPAYKLNPGAIESIRQLPNSPSKLLVAYNRGLCVLWDFESASVQRAYIAPGHGQSVGLTVNFEGSEFTWYHADGSYATWSIDNPEPPSNVNYVPYGPDPCKSINRLYKGKRRSNDVIVFSGGMPRSAYGDHNCVSVHASDGHKVCLDFTSKVIDFFVTFENNRDVAEVLVVLLEEELCAYDLTDPNICAIKAPYLHSVHASAVTCNYLASEVVQSVYESILRAGDEQDIDYSNISWPITGGTLPDNLEESVEEDATKLYEILLTGHEDGSVKFWDCTGVLLKPIYNFKTSSIFGSESDFRDDAAADMSAEQVDEGEPPFRKSGLFDPYSDDPRLAVKKIAFCPKTGQLIVGGTAGQIVIADFIDLPEKVSLKYISMNLVSDRDGFVWKGHDQLNVRSNLLDGEAIPTTERGVNISGVLQVLPPASITCMALEASWGLVSGGTAHGLVLFDFKNFVPVFHRCTLNPNDLTGAGEQLSRRKSFKKSLRESFRKLRKGRSTRTNQSNQVPTTLEARPVERQIEARCADDGLGSMVRCLLFAKTYVTNVNITSPTLWSATNASTVSVFLLHLPPAQTAATAVPSASGNAPPHMPRRISAQLAKEIQLKHRAPVVGISIFDQAGSPVDQLNAGENGSPPHRVLIASEEQFKVFSLPQLKPINKYKLTANEGARIRRIHFGSFSCRISPETLQSMHGCSPTKSTRSHGDGEADPNISGSLAVSRGDVYNETALICLTNMGDIMVLSVPELKRQLNAAAVRREDINGVSSLCFTNSGEALYMMSSSELQRIALATSRVVQPTGVVPVEPLENEESVLEENDAENNKETYACDEVVNTYEIKNPSGISICTRPAEENVGRNSVQQVNGVNISNSPNQANETISSSIGDITVDSVRDHLNMTTTTLCSINTEETIGRLSVLSTQTNKASTTVNMSEIPNINISNLEDLESKRNTTETSTSSVVIKSIITNISHEKTNGDNKIGTPKTAPEESQF
Take B9: the MAPPIT interaction score with RpS21 is 0.14 (inactive).

B10: Csp (protein)
chain: MSAPGMDKRKLSTSGDSLYEILGLPKTATGDDIKKTYRKLALKYHPDKNPDNVDAADKFKEVNRAHSILSNQTKRNIYDNYGSLGLYIAEQFGEENVNAYFVVTSPAVKAVVICCAVITGCCCCCCCCCCCNFCCGKFKPPVNESHDQYSHLNRPDGNREGNDMPTHLGQPPRLEDVDLDDVNLGAGGAPVTSQPREQAGGQPVFAMPPPSGAVGVNPFTGAPVAANENTSLNTTEQTTYTPDMVNQKY
Turning to B10, in the assay with RpS10b, the MAPPIT interaction score was 1.05 (inactive).

B11: Cyp12a4 (protein)
chain: MLKVRSALSLIQSQKATLSLATQKRWQTNVATAEAREDSEWLQAKPFEQIPRLNMWALSMKMSMPGGKYKNMELMEMFEAMRQDYGDIFFMPGIMGNPPFLSTHNPQDFEVVFRNEGVWPNRPGNYTLLYHREEYRKDFYQGVMGVIPTQGKPWGDFRTVVNPVLMQPKNVRLYYKKMSQVNQEFVQRILELRDPDTLEAPDDFIDTINRWTLESVSVVALDKQLGLLKNSNKESEALKLFHYLDEFFIVSIDLEMKPSPWRYIKTPKLKRLMRALDGIQEVTLAYVDEAIERLDKEAKEGVVRPENEQSVLEKLLKVDRKVATVMAMDMLMAGVDTTSSTFTALLLCLAKNPEKQARLREEVMKVLPNKNSEFTEASMKNVPYLRACIKESQRLHPLIVGNARVLARDAVLSGYRVPAGTYVNIVPLNALTRDEYFPQASEFLPERWLRSPKDSESKCPANELKSTNPFVFLPFGFGPRMCVGKRIVEMELELGTARLIRNFNVEFNYPTENAFRSALINLPNIPLKFKFIDLPN
For the molecule B11, in the assay with RpL37A, the MAPPIT interaction score was -0.0129 (inactive).

B12: mts (protein)
chain: MEDKATTKDLDQWIEQLNECNQLTETQVRTLCDKAKEILSKESNVQEVKCPVTVCGDVHGQFHDLMELFRIGGKSPDTNYLFMGDYVDRGYYSVETVTLLVALKVRYRERITILRGNHESRQITQVYGFYDECLRKYGNANVWKYFTDLFDYLPLTALVDGQIFCLHGGLSPSIDSLDHIRALDRLQEVPHEGPMCDLLWSDPDDRGGWGISPRGAGYTFGQDISETFNNTNGLTLVSRAHQLVMEGYNWCHDRNVVTIFSAPNYCYRCGNQAALMELDDSLKFSFLQFDPAPRRGEPHVTRRTPDYFL
As to B12, the MAPPIT interaction score is 0.284 (inactive) in the assay with RpS3 and 1.55 (inactive) with msl-3.
